# According to PubChem BioAssay AID841 (Emory University Molecular Libraries Screening Center, 2007):
# Out of some 140,000 compounds screened, about 2,100 (1.5%) were called active. Many of the other results were omitted from the sample, so actives are more common in it than they were. Unmarked numbers belong to inactive results. Cut-off read from the data, not from the text of the source: active = protection mostly above about 24% (no sharp cut-off); inactive = mostly below about 26%.
# Assay: compounds protecting cells from measles virus cytopathic effect, primary screen, measles RdRp inhibitor project, single point, MLSMR library, absorbance (AID 841)
# Details: Measles virus-infected cells, CPE protection, at 4 µM, active compounds read high
row,SMILES,protection (pct of control)
1,Cc1nc(Cl)c2oc3ccccc3c2n1,18.2%
2,Cc1c(C(=O)NCCN2C(=O)S/C(=C\c3cccs3)C2=O)cccc1[N+](=O)[O-],19.9%
3,CN(C(=O)c1c(Cl)cnn1C)C12CC3CC(CC(C3)C1)C2,6.9%
4,S=c1[nH]nc(-c2ccccc2)n1/N=C/c1c[nH]c2ccccc12,2.43%
5,Cc1cccc(OCCNC(=S)NC(=O)c2cccnc2)c1,16.7%
6,CCC1S/C(=N/N=C/c2ccco2)NC1=O (stereo not given),7.36%
7,CCOC(=O)c1c(-c2ccccc2)csc1NC(=S)NC(=O)c1ccccc1,9.01%
8,COc1ccc(OC)c(-n2nnnc2SCC(=O)Nc2cc(C)ccc2OC)c1,17.2%
9,O=C(C(Cl)Cl)N1CCN(c2ccccn2)CC1,29.5% (active)
10,Cc1ccc(N=C2NC(=O)c3cccc([N+](=O)[O-])c32)cc1,8.24%
11,Cc1ccc(-n2ncc3c(Nc4cccc(C(=O)O)c4)ncnc32)cc1,7.56%
12,CCCc1cc(=O)n2[nH]c(SCc3ccccc3)nc2n1,90% (active)
13,O=C(CSc1ncn[nH]1)Nc1nsc(-c2ccccc2)n1,2.9%
14,Cn1c2c(c(=O)n(C)c1=O)C1c3ccccc3OCC1C(C)(C)O2 (stereo not given),12.9%
15,CONc1nc2nonc2nc1NOC,8.78%
16,Cc1ccc(NC(=S)N2CCN(c3ncccn3)CC2)cc1C,12.6%
17,Cc1ccccc1N(C(=O)Cc1cccs1)C(C(=O)NC1CCCCC1)c1cn(C)nc1C (stereo not given),20.1%
18,O=C(CSc1nnc(-c2ccncc2)o1)NCc1ccc(Cl)cc1,5.59%
19,CC(C)(C)C1CCC(=NNC(=O)c2ccc(Br)o2)CC1 (stereo not given),3.96%
20,Cc1nn(C)cc1CNC(=O)Nc1ccc(Cl)cc1,8.21%
21,O=C(COc1ccc(/C=N/NC(=O)c2ccc(O)cc2)cc1)Nc1ccc([N+](=O)[O-])cc1,40.1% (active)
22,OC(COc1ccccc1)Cn1cc(Br)cn1 (stereo not given),17.3%
23,COc1cc2c(cc1OC)C(=O)NCC(C)(C)O2,6.34%
24,CC1(C)C(C=C(Cl)Cl)C1C(=O)N(Cc1ccc(Cl)cc1)C1CCS(=O)(=O)C1 (stereo not given),9.24%

row,SMILES,protection (pct of control)
1,Cc1nn(-c2ccccc2)c(Cl)c1C(=O)Nc1ccccc1,5.22%
2,Cc1ccc(NC(=O)CN(C)Cc2ccc(F)cc2)c([N+](=O)[O-])c1,64.2% (active)
3,COc1ccc(-n2c(C)nc3c(cnn3-c3ccccc3)c2=O)cc1,1.2%
4,Cc1nnc(NC(=O)/C=C/c2ccco2)s1,22.5%
5,COc1cccc2c1OCC1COc3c(c(=O)n(C)c(=O)n3C)C21 (stereo not given),23.9%
6,CC(=O)Nc1ccc(S(=O)(=O)NC2(C(F)(F)F)C(=O)Nc3c2c(=O)[nH]c(=O)n3Cc2ccccc2)cc1 (stereo not given),10.5%
7,Cc1cc(C)c(NC(=O)CS(=O)CC(=O)Nc2cccnc2)c(C)c1 (stereo not given),56.7% (active)
8,CCCCNS(=O)(=O)c1ccc2nc(SCC(=O)Nc3cc(C)cc(C)c3)[nH]c2c1,6.86%
9,Cc1n[nH]c(=S)n1/N=C/c1ccc(Br)o1,7.57%
10,CCOC(=O)c1c(-c2ccc(C)cc2C)csc1NC(=O)CSc1nnnn1C,37% (active)
11,COc1cc(/C=C/C(=O)OCC(=O)Nc2cccc(Oc3ccccc3)c2)ccc1O,11.5%
12,CN(c1ccccc1)S(=O)(=O)c1cccc(NC(=O)Cc2c(F)cccc2Cl)c1,5.27%
13,CCc1nc(Nc2ccc3nccnc3c2)c2oc3ccccc3c2n1,5.78%
14,Cc1ccc2[nH]c(C(=O)O)c(NC(=O)c3ccccc3[N+](=O)[O-])c2c1,14.1%
15,CN(Cc1ccccc1)C(=O)COC(=O)c1ccccc1Nc1ccccc1,18.6%
16,CC(C)(C)C(=O)c1cnc(Nc2ccccc2)s1,2.07%
17,COc1ccc(/C=C/C(=O)OCC(=O)Nc2cccc(Oc3ccccc3)c2)c(OC)c1,22.7%
18,COc1ccccc1NC(=O)CSc1nc2sc(C)c(C)c2c(=O)n1Cc1ccco1,48.9% (active)
19,Cc1[nH]c2ccccc2c1C(=O)COC(=O)c1c(-c2ccccc2)noc1C,3.64%
20,CCCCCC(=O)Nc1ccc(C(=O)N/N=C/c2ccc([N+](=O)[O-])cc2)cc1,25.1%
21,CN(C)/C(=N\OC(=O)c1ccccc1)c1nonc1N,10.6%
22,Cc1nn(Cc2ccc(F)cc2)c(C)c1NC(=O)c1cccnc1Cl,10.5%
23,O=C(COc1ccc([N+](=O)[O-])cc1)Nc1ccc(N2CCCC2)cc1,18.8%
24,CC(=O)Cc1nsc(NC(=O)c2csc3c2CCCC3)n1,2.51%

row,SMILES,protection (pct of control)
1,CN1CCN(S(=O)(=O)c2ccc(NC(=S)NC(=O)C3CC3)cc2)CC1,7.47%
2,Cc1ccnc(NC(=O)Cn2ccc([N+](=O)[O-])n2)c1,6.33%
3,CCCCOc1ccc(NC(=O)[C@@H]2CCCN2C(=O)C2CCN(S(=O)(=O)c3ccc(C)cc3)CC2)cc1,12.8%
4,Cc1cc(=O)n2nc(N3CCCC(C(=O)NCCC4=CCCCC4)C3)sc2n1 (stereo not given),38.4% (active)
5,COc1ccc(Cl)cc1C(=O)NCC#N,16.7%
6,COC(=O)C(C)Oc1ccc2c(-c3cccc([N+](=O)[O-])c3)cc(=O)oc2c1 (stereo not given),4.97%
7,O=C(CCc1[nH]c2ccccc2c1Sc1ccccc1)N(CCO)CCO,8.37%
8,Cc1cc(=O)oc2ccc(OCC(=O)O)cc12,16.4%
9,CCc1ccc(-c2cc(C(=O)NN3CCN(C)CC3)c3ccccc3n2)cc1,5.27%
10,COc1ccc(NC(=O)Cn2c(=O)n(Cc3ccco3)c(=O)c3ccccc32)cc1,4.73%
11,COc1ccccc1Nc1ncnc2c1oc1ccccc12,44.3% (active)
12,Cc1ccc(S(=O)(=O)Nc2nc(C)cc(N/N=C/c3ccc(O)cc3)n2)cc1,10.3%
13,Cc1ccccc1C(OCCN(C)C)C1CCCCC1 (stereo not given),53.1% (active)
14,CN(C)c1ccc(/C=N/NC(=O)c2ccc(Cn3cc(Br)cn3)o2)cc1,28.3% (active)
15,CCc1cc(-c2n[nH]c(=S)n2CC(C)C)cs1,1.82%
16,COc1ccc(S(=O)(=O)N2CCCC2)c(C)c1C,7.99%
17,Cc1ccc(S(=O)(=O)N2CCOCC2)cc1C(=O)NC(=S)N(Cc1ccccc1)C(C)C,21.7%
18,CS(=O)(=O)c1ccc2nc(NC(=O)CN3CCCCCC3)sc2c1,4.57%
19,CCC(C)(C)C1CCC(=NNC(=O)c2ccc(Br)o2)CC1 (stereo not given),39% (active)
20,O=C(OCC(O)C(O)COC(=O)c1ccccc1)c1ccccc1 (stereo not given),37.5% (active)
21,COc1ccc(C)cc1NC(=O)CSc1ccc(Cl)cc1,9.52%
22,CCOC(=O)N1CCN(C(=O)Cc2ccc(-n3c(=S)[nH]c4ccccc4c3=O)cc2)CC1,49% (active)
23,COc1ccc(OC)c(C2C3=C(N=c4s/c(=C\c5cccc(O)c5)c(=O)n42)c2ccccc2CC3)c1 (stereo not given),10.7%
24,CCn1c(O)c(N=NC(=O)c2cccc(S(=O)(=O)N3CCCCC3)c2)c2ccccc21,28.2%

row,SMILES,protection (pct of control)
1,CCn1cc(CNC(=O)c2cc([N+](=O)[O-])c(C)c([N+](=O)[O-])c2)cn1,3.52%
2,c1n[nH]c(NCc2ccc3c(c2)OCO3)n1,47.6% (active)
3,CCCCN=C(N)/C(C(=O)OCC)=C(\O)c1ccc(OC)cc1,6.3%
4,CCCCCOC(=O)NCCOC(=O)Nc1ccc(C(=O)OCC)cc1,3.01%
5,O=C1CCCC2=C1C(c1ccccc1)n1c(s/c(=C/c3cccc(F)c3)c1=O)=N2 (stereo not given),48.1% (active)
6,COc1ccccc1-c1nnc(SCC(=O)Nc2cc(C)on2)o1,14.9%
7,Cc1cccc(-n2c(N)cc(=O)nc2SC(C)C(=O)NC2CCCCC2)c1 (stereo not given),20.2%
8,COC(=O)Cc1ccc(OCC(=O)Nc2ccc(OC(F)(F)F)cc2)cc1,9.11%
9,O=C(O)c1ccc2c(c1)C(=O)N(NC(=O)c1ccc(O)cc1)C2=O,16.8%
10,CCCC(C)C(=O)OCC(=O)Nc1c(Br)cc(C)cc1Br (stereo not given),5.66%
11,Cc1c(NC(=S)NCc2ccc(F)cc2)cccc1[N+](=O)[O-],18%
12,Cc1cc([N+](=O)[O-])nn1CC(=O)Nc1ccc(Cc2ccncc2)cc1,3.88%
13,Cc1nc2cc(NC(=O)CSc3nc4c(C)cccc4cc3C#N)ccc2s1,7.78%
14,C/C(Cc1ccccc1)=N\NC(=O)CNC(=O)c1cccc(Br)c1,4.73%
15,COCCOC(=O)c1c(C)oc2cc(Br)c(OCC(N)=O)cc12,16.4%
16,COc1cc(/C=N\NC(=O)c2nonc2N)c(OC)cc1Br,4.84%
17,COc1ccc(F)cc1S(=O)(=O)Nc1ccc2c(c1)OCO2,5.59%
18,Cc1cccc(Cn2c(SCCO)nc3c2c(=O)n(C)c(=O)n3C)c1,38.3% (active)
19,CCOc1ccc2nc(C(=O)N3CCCC(C)C3)sc2c1 (stereo not given),14.9%
20,COc1cc(/C=N/O)ccc1OCc1ccc([N+](=O)[O-])cc1,30%
21,Cc1ccnc(N2CCCC(C(=O)Nc3cc(F)ccc3C)C2)n1 (stereo not given),46.4% (active)
22,C=CCn1c(-c2ccc3[nH]c(C)c(C)c3c2)n[nH]c1=S,41.1% (active)
23,CCOc1cc(/C=N/O)ccc1OCc1ccccc1F,36.5% (active)
